Screening results from PubChem.
Giardia kill: Giardia lamblia killing. hit rate 0.15% among 340,000. activity change, % at 7.66 µM, hits read low. AID 540267. Giardia lamblia trophozoite viability; in the data active = activity change below about -80%; inconclusive = between about -30% and that limit;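 also: parasites exposed to compound for two days anaerobically before the ATP read; % is scaled to controls: 0 for no effect and ±100 for the full control effect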
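Giardia trophozoites, 100 cells per well, were exposed to compounds for 48 hrs at 37 deg C under anaerobic conditions; viability was then read as ATP content by bioluminescence after 15-30 min at room temperature.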
MCF10A rereplic: DNA re-replication induction in MCF 10a cells; MCF 10A DNA re-replication, Hoechst nuclear intensity, 48 h; Potency, µM (series often up to 46.1 µM), without a hit: at the highest dose activity, positive = re-replication, usual class: activators; hit rate 2.9% among 350,000; also: potency is read from the fitted curve at half-maximal effect; % of control where 0% means no effect; nearly all actives have a fitted effect of over 50% in size
SW480 rerep: inducers of DNA re-replication in SW480 colon cancer cells; SW480 DNA re-replication, Hoechst DNA content imaging, 48 h; Potency, µM (series often up to 46.1 µM), inactives show at the top dose re-replication activation, hits mostly activators; hit rate 1.8% among 340,000; AID 624297; also: potency is read from the fitted curve at half-maximal effect; % of control where 0% means no effect; nearly all actives have a fitted effect of over 55% in size
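250 cells/well; 23 nL cpd via pin tool; 48 hr, 37 C, 5% CO2; Hoechst 40 min; imager read of total nuclear intensity, ex 405/em 500-530 nm.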
KB-3-1 tox: KB-3-1 parental cell cytotoxicity | KB-3-1 viability, CellTiter-Glo ATP luminescence, 72 h | Potency, µM (highest dose often 46.1 µM), actives largely listed as cytotoxic | hit rate 1.4% among 400,000 | AID 1347075; also: potency is read from the fitted curve at half-maximal effect; % is scaled to controls: 0 for no effect and ±100 for the full control effect; nearly all actives have a fitted effect of over 60% in size
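Cytotoxicity measured as CellTiter-Glo luminescence after 72 h at 37 C. Compound titrations were pinned onto drug-naive KB-3-1 parental adenocarcinoma cells grown in DMEM with 10% FBS, and normalized data fitted to concentration-response curves.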
KB-V1 MDR tox: kills drug-selected multidrug resistant KB-V1 cells | KB-V1 MDR cells viability, CellTiter-Glo, 72 h | Potency, µM (highest dose often 46.1 µM), actives largely listed as cytotoxic | hit rate 3.4% among 400,000 | AID 1347076; also: potency is read from the fitted curve at half-maximal effect; % is scaled to controls: 0 for no effect and ±100 for the full control effect; nearly all actives have a fitted effect of over 60% in size
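Cells of the MDR subline KB-V1 are plated, dosed with compound at multiple concentrations, and incubated 72 h at 37 degrees C; CellTiter-Glo is then added and luminescence read after 10 min.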
S-ASM inh: human S-ASM enzyme inhibition; P17405; Potency, µM (titrated, usually from 57.5 µM), for the others: top-dose activity change, negative = inhibition, actives largely listed as inhibitors; hit rate 0.006% among 340,000; placental ASM, HMU-PC fluorogenic substrate, 60 min; AID 504937; also: potency is read from the fitted curve at half-maximal effect
Target sequence (P17405 47-631 limits assumed): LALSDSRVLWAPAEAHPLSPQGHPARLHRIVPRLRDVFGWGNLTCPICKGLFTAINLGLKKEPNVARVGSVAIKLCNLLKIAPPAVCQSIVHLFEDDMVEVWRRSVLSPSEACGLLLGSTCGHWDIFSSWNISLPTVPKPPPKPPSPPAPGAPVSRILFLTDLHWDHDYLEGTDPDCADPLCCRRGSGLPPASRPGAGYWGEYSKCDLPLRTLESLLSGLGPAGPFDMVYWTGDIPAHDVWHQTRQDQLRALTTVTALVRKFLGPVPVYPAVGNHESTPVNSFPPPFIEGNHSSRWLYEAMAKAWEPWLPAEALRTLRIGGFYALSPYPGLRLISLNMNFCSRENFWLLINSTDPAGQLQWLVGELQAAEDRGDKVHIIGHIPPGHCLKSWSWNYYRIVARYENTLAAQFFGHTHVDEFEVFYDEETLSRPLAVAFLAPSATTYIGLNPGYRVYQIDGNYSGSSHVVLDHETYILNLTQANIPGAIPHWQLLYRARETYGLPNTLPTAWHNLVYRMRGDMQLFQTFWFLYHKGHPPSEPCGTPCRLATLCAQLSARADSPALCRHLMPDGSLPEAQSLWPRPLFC
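Fluorescence read-out (Ex 386 nm, Em 447 nm) after stopping the reaction at pH 10. Enzyme: ASM from human placenta; substrate HMU-PC0, 9 uM final; 60 min, 37 °C. Compound preincubation 10 min, ambient temperature.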
* hit, by the source's call; i = inactive; ? = inconclusive; . = no result shown; [ ] = another dose, or the depositor's remark. An excerpt weighted towards active compounds, which were near 6.9% of everything screened. Unless noted, calls follow the shape of the dose curve; as a rule, active = well fitted curve in the direction sought with a large enough effect; inconclusive = small, poorly fitted or top-dose-only effect, or another doubt; inactive = no such curve, though single readings can be large; an effect the other way counts as inactive or inconclusive.

SMILES	Giardia kill	MCF10A rereplic	SW480 rerep	KB-3-1 tox	KB-V1 MDR tox	S-ASM inh
O=[N+]([O-])c1ccc(/C=N/Nc2nc(N3CCCCC3)nc(N3CCCCC3)n2)o1	-84.4*	12.6%	3.5%	i	?	-21.9%
Cc1cc(C(=O)N[C@H](c2ccccc2)[C@@]2(C)C[C@@H]2[C@@H](C)C(=O)Nc2ccc3ccccc3c2)n(C)n1	-10.8	?	14.6µM*	?	?	-8.9%
COc1ccc(NC(C)C(=O)Nc2ccc(C(C)(C)C)cc2)cc1Cl (centres undefined)	1.4	16.4µM*	11.8%	i	i	-11.0%
N#C/C(=C\c1ccccn1)c1ccccn1	2.8	20.6µM*	14.6µM*	?	i	3.4%
C(=C\c1ccccc1)/CN1CCN(C(c2nnnn2C2CCCCC2)C2CC2)CC1 (centres undefined)	.	.	.	i	18.4µM*	.
COc1cc(C(=O)Nc2ccc3[nH]c(=O)sc3c2)cc(OC)c1OC	.	.	.	i	i	.
O=C(Nc1ccccc1)c1ccc(Cn2cc(C(F)(F)F)ccc2=O)cc1	11.3	13.1%	0.7%	i	14.6µM*	-1.6%
CCOc1ccccc1-c1nc2c([nH]1)c(=O)n(C)c(=O)n2C	-5.7	1.6%	19.0%	?	10.3µM*	-3.4%
CC(=O)C(C(C)=O)c1c(Cl)c(O)c(O)c2c(C(=O)c3ccccc3)coc12	-5.7	?	-0.4%[9.22 µM]	13µM*	?	6.2%
CC(C(=O)Nc1cccc([N+](=O)[O-])c1)N1CCN(C/C=C/c2ccccc2)CC1 (centres undefined)	-13.0	-1.9%	8.5%	i	3.66µM*	-3.1%
Cc1ccc(-c2nnc3ccc(SCC(=O)OCc4ccccc4)nn23)cc1	-16.1	.	.	?	i	.
COc1ccccc1CN1CCC(CNC(=O)c2cnn(-c3ccc(Cl)cc3)c2C2CCN(C(=O)OC(C)(C)C)CC2)CC1	.	.	.	16.4µM*	?	.
CCN(CC(=O)Nc1cccc(OC)c1)C(=O)c1cccc(S(=O)(=O)N2CCc3ccccc32)c1	2.0	15.7%	1.3%	?	18.4µM*	-3.2%
CCOc1ccccc1NC(=O)CCCc1nc(-c2ccccc2Cl)no1	.	.	.	i	i	.
CCOC(=O)N1CCN(c2c(NCc3cccs3)c(=O)c2=O)CC1	11.0	18.4µM*	?	6.51µM*	i	0.9%
N=c1ccn(Cc2ccc(Cl)cc2)cc1	-1.9	5.7%	10.1%	4.61µM*	i	3.2%
COc1ccc(N2CCN(C(=O)CC34CC5CC(CC(C5)C3)C4)CC2)c([N+](=O)[O-])c1	-8.1	?	4.0%	?	18.4µM*	-1.1%
CC(Oc1cc(F)ccc1[N+](=O)[O-])C(=O)Nc1ccc(S(=O)(=O)N2CCCC2)cc1 (centres undefined)	-15.4	20.6µM*	16.4µM*	i	?	-8.8%
Cc1cccc(NC(=O)CN2CCN(CC(=O)Nc3cccc(C)c3)CC2)c1	-9.3	20.6µM*	1.1%	i	?	2.3%
O=C(Nc1ccc(F)cc1)NC1CCCCC1	0.1	-4.5%	-3.1%	i	i	2.7%
O=C(CCNS(=O)(=O)c1ccc2c(c1)CCN2C(=O)C1CC1)N1CCN(c2cccc(Cl)c2)CC1	.	.	.	?	i	.
COc1ccccc1-c1nn2c(-c3cc(-c4ccccc4)n[nH]3)nnc2s1	19.9	.	.	?	?	.
CCCCC(=O)Nc1ccc(C(=O)N(CC)c2ccccc2C)cc1	-0.3	20.1%[9.22 µM]	?	i	14.6µM*	-1.2%
Cc1cc(C(=O)N2CCN(c3ccccc3O)CC2)c(C)o1	0.6	10.0%	-2.9%	i	i	5.0%
COc1cc(NC(=O)c2cccc3c2C(=O)N(C2CCCCC2)C3)cc(OC)c1OC	37.1	?	8.2%	?	?	-18.3%
SMILES	Giardia kill	MCF10A rereplic	SW480 rerep	KB-3-1 tox	KB-V1 MDR tox	S-ASM inh
O=c1[nH]c(=O)n(C2OC(CO)C(O)C2O)cc1F (centres undefined)	3.1	?	1.03µM*	20.6µM*	20.6µM*	3.9%
O=C(Cn1cc([N+](=O)[O-])cn1)N1CCN(Cc2ccc3c(c2)OCO3)CC1	6.5	6.6%	-3.6%	i	i	0.0%
COc1cc(C2CC(c3c(C)cc(C)[nH]c3=O)=NN2c2ccccc2F)cc(OC)c1OC (centres undefined)	-3.5	23.1µM*	?	i	i	i
O=[N+]([O-])c1ccc(NC(c2ccccc2)c2ccc3cccnc3c2O)cc1 (centres undefined)	11.3	?	0.82µM*	4.61µM*	?	-16.4%
COC(=O)c1sc2cccc(F)c2c1S(=O)(=O)N1CCN(c2ccccc2OC)CC1	.	.	.	i	i	.
CC(=O)Nc1ccc(-c2nnc3n(CC(C)C)c(=O)c4ccccc4n23)cc1	.	.	.	i	i	.
CCN(C(=O)CSc1nc2ccccc2n1CC(=O)N(C)C1CCCCC1)c1ccccc1	.	.	.	i	i	.
COc1cccc(/C=C/C(=O)c2ccc(NC3=NCCCS3)cc2)c1	-18.7	?	?	?	?	-2.7%
NC(N)=Nc1nc(-c2ccccc2)c2cc(F)ccc2n1	1.9	?	8.1%[1.84 µM]	23.1µM*	i	26.4%
Cc1ccc(-n2c(=O)c3sc4ccccc4c3n(CC(=O)NC3CCCC3)c2=O)cc1C	.	.	.	i	i	.
Cc1ccccc1OCc1nc(-c2ccc(NC(=O)c3ccco3)cc2)no1	-6.4	?	0.1%	i	i	-7.1%
Cc1cc(N2CCN(C)CC2)ccc1NC(=O)c1ccc(-c2ccc(Cl)cc2)o1	66.8	1.16µM*	6.3%	i	i	-4.6%
C(=Nc1ccc2ccccc2n1)c1ccccn1	.	.	.	i	i	.
N#CC(C(=O)NCCc1ccccc1)c1nc2ccccc2nc1N1CCOCC1 (centres undefined)	-1.7	0.2%	-4.3%	i	?	-2.4%
COc1ccc(NC(=O)C2=C(C)Nc3nc(SCc4ccccc4)nn3C2c2cc(OC)ccc2OC)cc1 (centres undefined)	.	.	.	i	i	.
COCCn1c(=NC(=O)c2ccc(S(=O)(=O)N3CCCc4ccccc43)cc2)sc2cc(S(C)(=O)=O)ccc21	12.6	?	?	i	1.84µM*	2.3%
Cn1cnnc1SCC(=O)Nc1ccc(Cl)cc1	0.4	1.6%	-50.0%	i	i	0.1%
CCOC(=O)Nc1oc2ccccc2c(=O)c1CN1CCOCC1	-14.8	16.4µM*	-4.2%	i	i	-3.0%
CC[C@@H]1/C=C(\C)C[C@H](C)C[C@H](OC)[C@H]2O[C@@](O)(C(=O)C(=O)N3CCCC[C@H]3C(=O)O[C@H](/C(C)=C/[C@@H]3CC[C@H](Cl)[C@H](OC)C3)[C@H](C)[C@@H](O)CC1=O)[C@H](C)C[C@@H]2OC	.	6.3%	0.8%	.	.	.
